Consider 9 compounds from PubChem BioAssay (NCI).

Among the test systems are SK-MEL-2 melanoma; EKVX NSCLC; SN12C renal; UO-31 renal; TK-10 renal; A498 renal; CCRF-CEM leukemia; MOLT-4 leukemia; SR leukemia; RPMI-8226 leukemia; OVCAR-8 ovarian; OVCAR-5 ovarian; OVCAR-4 ovarian; SK-OV-3 ovarian; IGROV1 ovarian; OVCAR-3 ovarian; HS 578T breast; NCI/ADR-RES ovarian; ACHN renal; CAKI-1 renal.
What all share (assay): NCI-60 one-dose screen, 48 h (100 = growth as untreated, 0 = no growth, -100 = all killed)
Common to all, as to details: 10 µM unless noted

This is part of a sample that, as a whole, favours compounds with a hit. Of some 83,000 tested, about 20% had one in any assay.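 Growth was measured after 48 h exposure to one concentration of compound in 96-well plates. Values under 10 count as active.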 Unmarked numbers belong to inactive results. Activity calls are given as the source filed them.

Take `N#Cc1nnn(-c2ccc(S(N)(=O)=O)cc2)c1NCC(=O)c1ccccc1`: the growth in the assay on SK-MEL-2 melanoma was 97.8%; in the assay with EKVX NSCLC it was 90.9%; in the assay with SN12C renal, 97.1%; in the assay on UO-31 renal, 78.9%; in the assay on TK-10 renal it was 107%; with A498 renal, 101%. Further, the growth with CCRF-CEM leukemia was 83.6%; in the assay on MOLT-4 leukemia, 89.9%; with SR leukemia it was 90.7%; in the assay on RPMI-8226 leukemia, 87.5%; with OVCAR-8 ovarian, 91.6%; in the assay on OVCAR-5 ovarian it was 108%. Also, the growth with OVCAR-4 ovarian is 89.8%; with SK-OV-3 ovarian, 91.9%; with IGROV1 ovarian it was 99.5%; in the assay on OVCAR-3 ovarian it was 106%; in the assay on HS 578T breast, 98.3%; in the assay on NCI/ADR-RES ovarian, 105%.

Consider `CCn1c(Cc2ccccc2Nc2c(Cl)cccc2Cl)nnc1SCC(=O)NN1C(=O)/C(=C/c2cc(OC)c(O)c(OC)c2)SC1=S`, for which the growth in the assay with SK-MEL-2 melanoma was 30.7%; in the assay with EKVX NSCLC it was 60.2%; in the assay on SN12C renal, 54.8%; in the assay with UO-31 renal, 59.6%; with ACHN renal, 58.9%; in the assay with CAKI-1 renal, 37%. In addition, the growth in the assay with A498 renal is 20.6%; in the assay on CCRF-CEM leukemia, 19.1%; in the assay on MOLT-4 leukemia, 23.1%; with SR leukemia, 21.4%; in the assay with RPMI-8226 leukemia, 47%; in the assay with OVCAR-8 ovarian, 60%. The growth with OVCAR-5 ovarian is 55.5%; with OVCAR-4 ovarian it was 74%; in the assay on SK-OV-3 ovarian, 23.2%; in the assay with IGROV1 ovarian, 42.9%; in the assay with OVCAR-3 ovarian it was 7.37% (active); in the assay with HS 578T breast, 5.34% (active).

As to `COc1ccc(Nc2c3c4c(cccc4[nH]c2=O)C(=O)c2ccccc2-3)cc1`, the growth in the assay on SK-MEL-2 melanoma is 40.2%; in the assay on EKVX NSCLC, 42.3%; in the assay on SN12C renal, 40%; with UO-31 renal, 30.3%; with TK-10 renal, 28.6%; with CAKI-1 renal, 11.7%. Further, the growth in the assay with A498 renal is 23%; in the assay with CCRF-CEM leukemia, -0.546% (active); in the assay with MOLT-4 leukemia, 1.81% (active); in the assay with RPMI-8226 leukemia, 5.52% (active); with OVCAR-8 ovarian, 13.1%; in the assay on OVCAR-5 ovarian, 24.1%. Moreover, the growth with OVCAR-4 ovarian was 58.4%; in the assay with SK-OV-3 ovarian it was -5.92% (active); in the assay on IGROV1 ovarian, -11.9% (active); with OVCAR-3 ovarian it was -39% (active); in the assay with HS 578T breast, -12.4% (active); in the assay on NCI/ADR-RES ovarian, 0.0341% (active).

In the case of `C=C(C)C(=O)Nc1ccc(NC(C)C)cc1`, the growth in the assay on SK-MEL-2 melanoma is 53.5%; with EKVX NSCLC it was 115%; in the assay on SN12C renal, 121%; in the assay on UO-31 renal, 100%; with TK-10 renal it was 138%; with A498 renal, 101%. For the same compound, the growth in the assay with SR leukemia is 96.6%; in the assay with OVCAR-8 ovarian, 93.5%; in the assay with OVCAR-5 ovarian it was 117%; in the assay with OVCAR-4 ovarian, 111%; with SK-OV-3 ovarian, 109%; in the assay on IGROV1 ovarian, 120%. In addition, the growth in the assay with OVCAR-3 ovarian is 121%; with HS 578T breast, 141%; in the assay with NCI/ADR-RES ovarian, 112%.

For the compound `CC1=CC(C)(C)Nc2ccc(Cc3ccc4c(c3)C(C)=CC(C)(C)N4)cc21`, the growth in the assay on SK-MEL-2 melanoma is 90.6%; in the assay with EKVX NSCLC, 81.4%; in the assay on SN12C renal it was 97.1%; in the assay with UO-31 renal, 77.8%; with TK-10 renal, 112%; with CAKI-1 renal, 73.6%. For the same compound, the growth is 109% in the assay with A498 renal; 82.9% in the assay on MOLT-4 leukemia; 118% in the assay with SR leukemia; 89.7% in the assay on OVCAR-5 ovarian; 72.2% in the assay on OVCAR-4 ovarian; 105% with SK-OV-3 ovarian. For the same compound, the growth in the assay with IGROV1 ovarian is 92.7%; in the assay on OVCAR-3 ovarian, 97.4%; with HS 578T breast it was 103%; in the assay with NCI/ADR-RES ovarian it was 100%.

Regarding `COc1cc(C(=O)Oc2ccccc2OC(=O)c2cc(OC)c(OC)c(OC)c2)cc(OC)c1OC`, the growth in the assay with SK-MEL-2 melanoma was 115%; in the assay with EKVX NSCLC, 95.7%; in the assay on SN12C renal, 98.4%; in the assay on UO-31 renal it was 84.5%; in the assay on TK-10 renal it was 98.4%; in the assay with CAKI-1 renal, 91.6%. Also, the growth in the assay on A498 renal was 108%; in the assay on CCRF-CEM leukemia, 97.2%; in the assay with MOLT-4 leukemia it was 114%; with SR leukemia it was 103%; in the assay with RPMI-8226 leukemia it was 76.2%; with OVCAR-8 ovarian it was 92.1%. In addition, the growth in the assay with OVCAR-4 ovarian is 105%; in the assay on SK-OV-3 ovarian it was 84.9%; in the assay on IGROV1 ovarian it was 101%; in the assay with OVCAR-3 ovarian it was 97.7%; with NCI/ADR-RES ovarian it was 95.7%.

For `COc1ccc(C2C(C#N)=C(N)Oc3n[nH]c(-c4cccs4)c32)cc1I` (stereo unspecified), the growth is 101% in the assay with SK-MEL-2 melanoma; 96% in the assay with EKVX NSCLC; 96.5% in the assay with SN12C renal; 81.8% with UO-31 renal; 99.7% in the assay with TK-10 renal; 98.5% with ACHN renal. Further, the growth was 77.4% with A498 renal; 76.3% in the assay with CCRF-CEM leukemia; 53.2% in the assay on SR leukemia; 78.8% in the assay with RPMI-8226 leukemia; 95% with OVCAR-8 ovarian; 107% in the assay on OVCAR-5 ovarian. The growth was 108% with OVCAR-4 ovarian; 92.1% in the assay with SK-OV-3 ovarian; 91.2% in the assay on IGROV1 ovarian; 91.7% in the assay with OVCAR-3 ovarian; 87.5% with HS 578T breast; 96.2% in the assay on NCI/ADR-RES ovarian.

`C=C1c2nc3ccccc3n2C=C(c2ccc(OC)cc2)N1Cc1ccccc1`: the growth is 57.7% in the assay with SK-MEL-2 melanoma; 62.6% in the assay with EKVX NSCLC; 98.7% with SN12C renal; 54.6% in the assay with UO-31 renal; 118% in the assay on TK-10 renal; 101% with CAKI-1 renal. Besides, the growth is 69.7% in the assay with A498 renal; 78.9% with CCRF-CEM leukemia; 71.5% in the assay with MOLT-4 leukemia; 47.3% in the assay on SR leukemia; 39.4% in the assay on RPMI-8226 leukemia; 88.3% in the assay with OVCAR-8 ovarian. The growth in the assay on OVCAR-5 ovarian is 101%; in the assay with OVCAR-4 ovarian it was 80.1%; with SK-OV-3 ovarian it was 107%; with IGROV1 ovarian, 96.7%; in the assay with OVCAR-3 ovarian, 85.4%; with HS 578T breast, 116%. Besides, in the assay with NCI/ADR-RES ovarian, the growth is 77.4%.

Take `COc1cc(C=Nc2oc(-c3ccccc3)c(-c3ccccc3)c2C#N)cc(CN2CCCCC2)c1O`: the growth was 103% with SK-MEL-2 melanoma; 95% with EKVX NSCLC; 99.5% in the assay on SN12C renal; 73.6% with UO-31 renal; 107% in the assay on TK-10 renal; 86.6% in the assay with CAKI-1 renal. For the same compound, the growth with A498 renal is 72.3%; with CCRF-CEM leukemia, 101%; with MOLT-4 leukemia it was 86.8%; in the assay with RPMI-8226 leukemia, 100%; in the assay with OVCAR-8 ovarian, 105%; in the assay with OVCAR-5 ovarian, 97%. In addition, the growth was 91.6% with OVCAR-4 ovarian; 116% in the assay on SK-OV-3 ovarian; 99.6% in the assay with IGROV1 ovarian; 110% in the assay with OVCAR-3 ovarian; 95.7% in the assay with NCI/ADR-RES ovarian.
